# Source: PubChem BioAssay
# GLD-1 TGE inh – GLD-1/TGE RNA complex disruptors, primary screen, biochemical, fluorescence polarization | AID 2280, 2010 | purified GLD-1 + fluorescein TGE RNA | Female germline-specific tumor suppressor gld-1 (Caenorhabditis elegans), Q17339 | 320,000 tested, 0.44% active | inhibition, % at 5.96 µM;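 active means percent inhibition above a per-plate cutoff, the plate mean of test compounds plus 3 SD, cut at about 30% in these data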
# IDE act – human IDE activators in live cells, primary screen, fluorescence polarization, HEK cells, FAbeta-B substrate; AID 493087, 2011; Insulin-degrading enzyme (Homo sapiens), P14735; FAbeta-B cleavage; 0% vehicle, 100% cell-free pure enzyme wells; activation, % at 5.96 µM; 340,000 tested, 0.073% active;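 active means activation above the mean of all tested compounds plus 3 SD, set per screening campaign, cut at about 17% in these data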
# IDE inh – human IDE inhibitors in live cells, primary screen, fluorescence polarization, HEK cells, FAbetaB substrate; Insulin-degrading enzyme (Homo sapiens), P14735; FAbetaB cleavage; inhibition, % at 5.59 µM; 320,000 tested, 0.41% active; AID 434962, 2010;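 active means percent inhibition above the average of all tested compounds plus 3 SD, set per screening campaign, cut at about 16% in these data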;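 further: IDE supplied by intact live HEK cells; FP after avidin binding of uncleaved biotin substrate so inhibition keeps polarization high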
# BCLXL inh – inhibitors of human Bcl-xL, primary screen, biochemical, fluorescence polarization, HTS; Bcl-2-like protein 1 (Homo sapiens), Q07817; GST-Bcl-xL / FITC-Bim BH3 peptide fluorescence polarization; inhibition, % at 10.9 µM; 320,000 tested, 0.7% active;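 active means inhibition above the mean of all tested compounds plus 3 SD, cutoff set per campaign, cut at about 30% in these data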;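 further: inhibitors lower millipolarization by displacing the labeled peptide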
# Target sequence (Q07817 whole entry, looked up): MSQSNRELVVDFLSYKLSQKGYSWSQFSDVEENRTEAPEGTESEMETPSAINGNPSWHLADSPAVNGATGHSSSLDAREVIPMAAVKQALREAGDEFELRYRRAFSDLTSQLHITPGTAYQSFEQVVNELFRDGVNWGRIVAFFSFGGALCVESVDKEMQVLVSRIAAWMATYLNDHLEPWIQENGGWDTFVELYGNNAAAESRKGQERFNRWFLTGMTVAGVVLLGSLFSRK
# MEX-5 binding – MEX-5 zinc finger RNA-binding disruptors – biochemical, C. elegans, fluorescence polarization, MLPCN library, primary screen. Zinc finger protein mex-5 (Caenorhabditis elegans), Q9XUB2. MEX-5/FITC-TCR2 RNA binding; active compounds read low. activity score (negative = inhibition of binding), % at 10 µM. 300,000 tested, 0.38% active. AID 1832, 2009;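 active means inhibition past about -25% in most replicates, and total fluorescence under double the plate's negative control median, limit read from the data; inconclusive means replicates evenly split on the limit, or fluorescence at least double controls; inactive means too little inhibition in most replicates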
# MCL1 BIM primary – inhibitors of MCL1 binding to BIM-BH3, primary screen, biochemical, fluorescence polarization | GST-MCL1 / FITC-Bim-BH3 fluorescence polarization | inhibition, % at 10.9 µM | 320,000 tested, 0.68% active | AID 2057, 2009;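 active means inhibition above the mean inhibition of all tested compounds plus 3 SD, set per campaign, cut at about 40% in these data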;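 further: higher means more loss of mP so more displacement of Bim peptide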
# Target sequence (Q07820 whole entry, looked up): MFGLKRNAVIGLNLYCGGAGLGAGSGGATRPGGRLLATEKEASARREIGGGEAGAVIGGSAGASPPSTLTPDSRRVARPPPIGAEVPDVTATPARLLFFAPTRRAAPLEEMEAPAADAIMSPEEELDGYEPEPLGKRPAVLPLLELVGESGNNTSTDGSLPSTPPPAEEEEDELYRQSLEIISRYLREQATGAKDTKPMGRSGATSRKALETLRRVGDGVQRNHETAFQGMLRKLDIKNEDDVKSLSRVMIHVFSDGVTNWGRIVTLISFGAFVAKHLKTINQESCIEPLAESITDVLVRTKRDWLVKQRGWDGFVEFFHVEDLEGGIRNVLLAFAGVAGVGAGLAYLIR
# BCLXL inh confirm – Bcl-xL inhibitors blocking Bim BH3 binding, confirmation, counter-screen for MCL1 inhibitor project, biochemical, fluorescence polarization. shares compounds with MCL1 BIM primary. GST-Bcl-xL / FITC-Bim BH3 peptide FP binding. inhibition, % at 10.9 µM. 1,700 tested, 54% active;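 active means inhibition above a cutoff equal to the mean inhibition of all tested compounds plus 3 SD, cut at about 30% in these data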
# MCL1 BIM confirm – inhibitors of MCL1 binding to BIM-BH3, confirmation, biochemical, fluorescence polarization, triplicate | inhibition, % at 10.9 µM | 1,700 tested, 61% active | shares compounds with MCL1 BIM primary | AID 2168, 2009 | GST-MCL1 / FITC-Bim-BH3 fluorescence polarization;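 active means inhibition above the average of all tested compounds plus 3 SD, cut at about 40% in these data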
# A number is an active result; n = inactive; u = inconclusive; x = no result given; + = active, no number. Rows were chosen to be rich in hits. Some 1.5% of all compounds tested hit in one or more screens of this group.
SMILES,GLD-1 TGE inh,IDE act,IDE inh,BCLXL inh,MEX-5 binding,MCL1 BIM primary,BCLXL inh confirm,MCL1 BIM confirm
COc1ccc(OC)c(-c2c3cc(O)c(=O)cc-3oc3cc(O)c(O)cc23)c1,75.5,n,38.5,110.5,x,118.4,120.3,133.4
Cc1ccc(C(=O)C2CCN(S(=O)(=O)c3ccc(C(=O)O)cc3)CC2)cc1,n,n,n,n,n,n,x,x
O=c1cc(CN2CCN(c3ccccc3O)CC2)nc2sccn12,n,n,n,n,n,n,x,x
COc1ccccc1-c1cc(C(F)(F)F)n2ncc(S(=O)(=O)c3ccccc3)c2n1,n,n,n,n,n,n,x,x
CC1OC2(C)OC(=N)C1(C#N)C(C#N)(C#N)C2c1ccccc1 (stereo not given),66.0,n,n,55.3,n,86.7,n,n
CC(C)(C)c1ccc(C(=O)Nc2cccc(-n3cnnn3)c2)cc1,n,n,n,n,n,n,x,x
COc1cc([N+](=O)[O-])cc(/C=C2/SC(=S)N(Cc3ccccc3)C2=O)c1O,n,n,n,49.2,n,72.5,69.9,80.2
Cc1cc2oc3cc(NCCC4CCCN4C)ccc3c(=O)c2cc1C (stereo not given),n,n,n,n,n,n,x,x
Cc1c(NC2=C(Cl)C(=O)N(c3ccccc3)C2=O)c(=O)n(-c2ccccc2)n1C,n,n,n,n,n,n,x,x
NC(=O)c1cc2ccccc2oc1=NCc1ccccc1,n,n,n,n,n,n,x,x
Cn1c(=O)c(N)c2c3c(c(Br)ccc31)C(=O)c1ccccc1-2,+,n,n,+,-39,+,+,+
CC(C)N(C(=O)Nc1ccc2nsnc2c1)C(C)C,n,x,n,52.0,n,66.3,n,n
O=C1/C(=C\c2cc(Br)cc(Br)c2O)SC(=S)N1Cc1ccccc1,n,n,n,n,n,50.6,n,48.8
CCN1CCN(CCCNC(=O)CCC(=O)N2CCOc3ccc(Cl)cc32)CC1,n,n,n,n,n,n,x,x
C=CCNS(=O)(=O)c1cccc2cc(C(=O)O)c(O)cc12,n,n,n,n,n,97.3,n,n
COc1ccc(C(CNC(=O)Nc2ccccc2)N2CCN(C)CC2)cc1 (stereo not given),n,n,n,n,n,46,n,n
O=S(=O)([O-])C(c1ccccc1)[n+]1ccccc1 (stereo not given),n,n,n,n,n,47,n,n
COc1ccc(C2C(C(=O)c3cccs3)=C(O)C(=O)N2c2nncs2)cc1 (stereo not given),113.5,n,n,139.4,-85.1,160.7,143.9,165.3
CCOC(=O)C1Nc2ccc(C)cc2C2C=CCC12 (stereo not given),n,n,n,n,n,50.8,n,n
CCOC(=O)c1ccccc1NC(=O)N1CCn2c(C)ccc2C1CC (stereo not given),33.2,n,n,62.2,n,62.9,35.5,n
O=C(Nc1nncs1)c1cccnc1Cl,n,n,n,n,n,n,x,x
CC1=CC2=C(OC1N(C)C)c1cccc3cccc(c13)C2=O (stereo not given),110.4,n,n,122.4,n,142.9,35.6,n
CCOCCCn1c(=NC(=O)c2cccs2)c(C#N)cc2c(=O)n3ccccc3nc21,54.6,n,n,90.8,u,97.4,62.0,74.9
CC(C)=CCc1c(O)c(CC=C(C)C)c2c(c1O)-c1cc(O)c(O)cc1CC2,n,x,n,n,n,55.2,40.8,75.8
Cc1ccc2nc(-c3ccccc3)cn2c1,n,n,n,n,n,n,x,x
SMILES,GLD-1 TGE inh,IDE act,IDE inh,BCLXL inh,MEX-5 binding,MCL1 BIM primary,BCLXL inh confirm,MCL1 BIM confirm
COc1cc(-c2csc(C)n2)ccc1O,n,n,n,n,n,n,x,x
COc1ccc(C(CC(=O)N2CCCC2)c2c(OC)cc(OC)c3c(-c4ccccc4)cc(=O)oc23)cc1 (stereo not given),n,n,n,n,n,42.6,n,n
CC(C)OC(=O)c1c2c(n3ccccc13)C(=O)c1ccccc1C2=O,n,n,n,89,-31,122,136,151
C/C(N)=C(/C#N)C(=O)CSc1nnc(Nc2cccc(C)c2)s1,n,n,n,n,n,40.2,n,40.8
O=C(NNS(=O)(=O)c1ccc(F)cc1)c1ccccc1O,n,n,n,n,n,n,x,x
CCOc1ncccc1C(=O)OCC(=O)NCc1ccc(C(=O)OC)cc1,n,n,n,x,x,x,x,x
O=C(NN1C(=O)c2ccccc2NC1c1ccco1)c1ccc([N+](=O)[O-])cc1 (stereo not given),n,n,n,n,n,n,x,x
COCCNC(=O)NC(=O)CN1CCCc2ccccc21,n,n,n,51,n,74,n,n
C=CCOc1ccc(C2C(C(=O)c3cccs3)=C(O)C(=O)N2c2nnc(C)s2)cc1 (stereo not given),74.3,n,n,100.2,-30.0,100.2,90.1,114.5
COc1ccc2ccc3c(c2c1)N=CC1(O3)N(C)c2ccccc2C1(C)C (stereo not given),n,n,n,36,n,54,62,83
Cc1ccc(O)c(CP(=O)(c2ccccc2)c2ccccc2)c1,n,n,n,n,n,n,x,x
O=C(O)c1ccc(N2C(=O)/C(=C/C=C/c3ccccc3)SC2=S)cc1,n,n,n,n,n,40,n,n
O=C(NC1CC(=O)c2sccc21)c1ccc(Cl)cc1Cl (stereo not given),n,n,n,n,n,n,x,x
COc1ccc2c(c1)c1nc3ccccc3nc1n2CC(=O)OC(C)C,n,n,n,60,u,59,106,140
